Data as given in article PMC7862700, “An all-to-all approach to the identification of sequence-specific readers for epigenetic DNA modifications on cytosine”.

Legend:
Assay in all cases: DAPPL (digital affinity profiling via proximity ligation, sequencing); 10 mM Tris-HCl pH 7.5, 50 mM NaCl, 1 mM DTT, 4% glycerol, room temperature, 30 min; GST-TFs on glutathione beads, 16-mer random dsDNA library, 0.1% formaldehyde crosslink after washing; high values mean tight binding
FEV = target: T1, FEV (Homo sapiens, UniProt Q99581 1-238); conditions: protein: recombinant; tags: N-terminal GST; dsDNA, one strand shown
T1 sequence: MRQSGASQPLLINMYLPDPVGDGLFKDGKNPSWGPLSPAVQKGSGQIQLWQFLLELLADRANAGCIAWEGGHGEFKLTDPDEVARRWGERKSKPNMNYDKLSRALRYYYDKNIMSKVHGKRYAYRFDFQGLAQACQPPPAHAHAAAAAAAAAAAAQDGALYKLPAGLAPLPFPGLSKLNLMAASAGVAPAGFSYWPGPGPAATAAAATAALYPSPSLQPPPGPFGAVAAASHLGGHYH
In short: (§1)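 Sequencing on an Illumina NextSeq500 followed washing, crosslinking with 0.1% formaldehyde, proximity ligation (BsaI/T4 ligase, 1 h, 37 °C) and PCR amplification of pools that had been incubated for 30 min at room temperature with 200 nmole of a random double-stranded 16-mer DNA library in Tris/NaCl/DTT/glycerol buffer. Each pool held DNA-barcoded human transcription factors, expressed in yeast as GST fusions and captured on glutathione beads, plus a tag-only sample. Binding signal is a hexamer's read frequency for a factor divided by its frequency in the tag-only sample.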

ETV5 = ETV5 (Homo sapiens, UniProt P41161 1-510); conditions: protein: recombinant; tags: N-terminal GST; dsDNA, one strand shown
In short: as §1

HSF1 = HSF1 (Homo sapiens, UniProt Q00613 1-529); conditions: protein: recombinant; tags: N-terminal GST; chain copies: 3; dsDNA, one strand shown
In short: as §1

ELF4 = ELF4 (Homo sapiens, UniProt Q99607 1-663); conditions: protein: recombinant; tags: N-terminal GST; dsDNA, one strand shown
In short: as §1

ELK4 = target: T2, ELK4 (Homo sapiens, UniProt P28324-2 1-405); conditions: protein: recombinant; tags: N-terminal GST; dsDNA, one strand shown
T2 sequence: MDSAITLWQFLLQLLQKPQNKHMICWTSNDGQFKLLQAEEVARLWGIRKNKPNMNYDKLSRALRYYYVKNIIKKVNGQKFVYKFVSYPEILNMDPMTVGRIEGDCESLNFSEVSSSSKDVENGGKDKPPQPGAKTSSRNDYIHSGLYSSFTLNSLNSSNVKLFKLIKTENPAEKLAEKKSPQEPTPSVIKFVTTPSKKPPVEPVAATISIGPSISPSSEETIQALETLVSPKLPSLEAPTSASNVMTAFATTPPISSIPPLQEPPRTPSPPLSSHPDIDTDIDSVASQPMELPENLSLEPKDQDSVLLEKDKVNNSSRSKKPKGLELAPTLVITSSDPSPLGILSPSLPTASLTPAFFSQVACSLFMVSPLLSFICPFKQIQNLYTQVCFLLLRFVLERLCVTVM
In short: as §1

ETV2 = target: T3, ETV2 (Homo sapiens, UniProt O00321 1-342); conditions: protein: recombinant; tags: N-terminal GST; dsDNA, one strand shown
T3 sequence: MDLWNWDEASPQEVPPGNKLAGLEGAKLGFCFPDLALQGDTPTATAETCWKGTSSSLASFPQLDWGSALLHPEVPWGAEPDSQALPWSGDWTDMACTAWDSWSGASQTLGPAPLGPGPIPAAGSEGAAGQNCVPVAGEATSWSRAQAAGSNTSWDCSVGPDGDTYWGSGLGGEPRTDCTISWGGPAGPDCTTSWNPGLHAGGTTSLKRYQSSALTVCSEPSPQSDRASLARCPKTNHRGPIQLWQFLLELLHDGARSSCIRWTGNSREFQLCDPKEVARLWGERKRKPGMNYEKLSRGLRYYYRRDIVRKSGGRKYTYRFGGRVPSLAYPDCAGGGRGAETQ
In short: as §1

CRX = CRX (Homo sapiens, UniProt O43186 1-299); conditions: protein: recombinant; tags: N-terminal GST; dsDNA, one strand shown
In short: as §1

ETV1 = ETV1 (Homo sapiens, UniProt P50549 1-477); conditions: protein: recombinant; tags: N-terminal GST; dsDNA, one strand shown
In short: as §1

ERF = target: T4, ERF (Homo sapiens, UniProt P50548 1-548); conditions: protein: recombinant; tags: N-terminal GST; dsDNA, one strand shown
T4 sequence: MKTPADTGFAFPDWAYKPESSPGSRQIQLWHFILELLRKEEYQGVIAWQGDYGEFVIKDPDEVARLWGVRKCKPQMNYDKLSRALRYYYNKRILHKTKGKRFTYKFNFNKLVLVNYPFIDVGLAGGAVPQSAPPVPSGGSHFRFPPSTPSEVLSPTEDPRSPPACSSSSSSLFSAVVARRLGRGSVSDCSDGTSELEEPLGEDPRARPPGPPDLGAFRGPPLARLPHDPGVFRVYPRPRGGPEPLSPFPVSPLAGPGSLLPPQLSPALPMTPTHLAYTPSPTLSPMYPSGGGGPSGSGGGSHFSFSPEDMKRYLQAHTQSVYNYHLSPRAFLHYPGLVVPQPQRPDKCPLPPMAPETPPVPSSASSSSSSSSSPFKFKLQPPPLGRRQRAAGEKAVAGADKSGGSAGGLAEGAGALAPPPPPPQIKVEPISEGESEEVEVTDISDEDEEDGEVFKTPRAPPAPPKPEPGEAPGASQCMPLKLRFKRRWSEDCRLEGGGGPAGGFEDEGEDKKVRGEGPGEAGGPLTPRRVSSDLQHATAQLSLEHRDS
In short: as §1

ETV3L = target: T5, ETV3L (Homo sapiens, UniProt Q6ZN32 1-361); conditions: protein: recombinant; tags: N-terminal GST; dsDNA, one strand shown
T5 sequence: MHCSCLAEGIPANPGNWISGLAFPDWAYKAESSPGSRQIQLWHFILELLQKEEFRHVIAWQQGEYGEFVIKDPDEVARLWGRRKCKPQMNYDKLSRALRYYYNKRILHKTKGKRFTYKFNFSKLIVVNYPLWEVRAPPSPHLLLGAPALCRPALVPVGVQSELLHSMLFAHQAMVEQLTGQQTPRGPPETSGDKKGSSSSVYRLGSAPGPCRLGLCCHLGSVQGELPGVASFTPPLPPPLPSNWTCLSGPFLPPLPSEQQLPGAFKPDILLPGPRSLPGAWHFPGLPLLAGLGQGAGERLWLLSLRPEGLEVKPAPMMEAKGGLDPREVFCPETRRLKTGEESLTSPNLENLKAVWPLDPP
In short: as §1

ETS2 = target: T6, ETS2 (Homo sapiens, UniProt P15036 1-469); conditions: protein: recombinant; tags: N-terminal GST; dsDNA, one strand shown
T6 sequence: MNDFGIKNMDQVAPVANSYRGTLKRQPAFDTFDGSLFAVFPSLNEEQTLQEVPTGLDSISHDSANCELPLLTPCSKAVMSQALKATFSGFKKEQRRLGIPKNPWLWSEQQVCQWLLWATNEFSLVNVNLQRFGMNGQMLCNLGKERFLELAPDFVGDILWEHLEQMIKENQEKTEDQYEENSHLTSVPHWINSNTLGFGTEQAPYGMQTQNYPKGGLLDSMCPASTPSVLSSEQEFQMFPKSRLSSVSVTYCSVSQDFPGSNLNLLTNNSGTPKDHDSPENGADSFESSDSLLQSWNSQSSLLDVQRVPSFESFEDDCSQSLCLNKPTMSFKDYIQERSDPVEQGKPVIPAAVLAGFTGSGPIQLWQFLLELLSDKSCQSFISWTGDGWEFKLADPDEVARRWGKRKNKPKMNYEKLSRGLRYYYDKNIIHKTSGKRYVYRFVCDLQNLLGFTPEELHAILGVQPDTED
In short: as §1

SPDEF = target: T7, SPDEF (Homo sapiens, UniProt O95238 1-335); conditions: protein: recombinant; tags: N-terminal GST; dsDNA, one strand shown
T7 sequence: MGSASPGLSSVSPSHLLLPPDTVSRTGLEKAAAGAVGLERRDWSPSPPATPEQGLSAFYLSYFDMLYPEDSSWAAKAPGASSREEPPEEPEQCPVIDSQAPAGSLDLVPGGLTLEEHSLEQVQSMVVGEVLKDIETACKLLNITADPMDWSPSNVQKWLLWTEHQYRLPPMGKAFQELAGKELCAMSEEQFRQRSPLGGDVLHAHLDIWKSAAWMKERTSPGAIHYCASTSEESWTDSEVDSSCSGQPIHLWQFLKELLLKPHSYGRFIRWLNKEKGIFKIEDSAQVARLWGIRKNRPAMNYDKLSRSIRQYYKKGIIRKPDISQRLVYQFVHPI
In short: as §1

ETV7 = target: T8, ETV7 (Homo sapiens, UniProt Q9Y603 1-341); conditions: protein: recombinant; tags: N-terminal GST; dsDNA, one strand shown
T8 sequence: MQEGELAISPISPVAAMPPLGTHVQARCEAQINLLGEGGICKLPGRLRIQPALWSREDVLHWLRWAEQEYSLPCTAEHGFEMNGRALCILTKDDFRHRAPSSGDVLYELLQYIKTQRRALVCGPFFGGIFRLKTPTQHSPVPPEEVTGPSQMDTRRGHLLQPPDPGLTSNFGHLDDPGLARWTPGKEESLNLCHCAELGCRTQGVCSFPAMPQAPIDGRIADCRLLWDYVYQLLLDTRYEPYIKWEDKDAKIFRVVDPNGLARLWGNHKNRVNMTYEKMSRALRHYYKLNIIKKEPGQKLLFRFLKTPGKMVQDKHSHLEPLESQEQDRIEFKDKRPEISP
In short: as §1

ELF5 = target: T9, ELF5 (Homo sapiens, UniProt Q9UKW6-2 1-255); conditions: protein: recombinant; tags: N-terminal GST; dsDNA, one strand shown
T9 sequence: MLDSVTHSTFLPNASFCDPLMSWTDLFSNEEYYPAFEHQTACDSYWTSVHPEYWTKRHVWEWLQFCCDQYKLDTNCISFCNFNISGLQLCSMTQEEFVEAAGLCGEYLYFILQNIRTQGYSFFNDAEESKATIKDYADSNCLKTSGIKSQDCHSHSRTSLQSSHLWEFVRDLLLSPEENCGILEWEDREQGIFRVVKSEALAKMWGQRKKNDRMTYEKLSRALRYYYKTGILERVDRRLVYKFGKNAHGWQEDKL
In short: as §1

ETV3 = target: T10, ETV3 (Homo sapiens, UniProt P41162-2 1-143); conditions: protein: recombinant; tags: N-terminal GST; dsDNA, one strand shown
T10 sequence: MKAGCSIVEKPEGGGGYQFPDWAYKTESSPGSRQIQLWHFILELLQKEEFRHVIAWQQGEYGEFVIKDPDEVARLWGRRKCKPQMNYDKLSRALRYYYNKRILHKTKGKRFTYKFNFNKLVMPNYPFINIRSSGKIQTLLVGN
In short: as §1

ETV6 = ETV6 (Homo sapiens, UniProt P41212 1-452); conditions: protein: recombinant; tags: N-terminal GST; dsDNA, one strand shown
In short: as §1

ELF3 = target: T11, ELF3 (Homo sapiens, UniProt P78545 1-371); conditions: protein: recombinant; tags: N-terminal GST; dsDNA, one strand shown
T11 sequence: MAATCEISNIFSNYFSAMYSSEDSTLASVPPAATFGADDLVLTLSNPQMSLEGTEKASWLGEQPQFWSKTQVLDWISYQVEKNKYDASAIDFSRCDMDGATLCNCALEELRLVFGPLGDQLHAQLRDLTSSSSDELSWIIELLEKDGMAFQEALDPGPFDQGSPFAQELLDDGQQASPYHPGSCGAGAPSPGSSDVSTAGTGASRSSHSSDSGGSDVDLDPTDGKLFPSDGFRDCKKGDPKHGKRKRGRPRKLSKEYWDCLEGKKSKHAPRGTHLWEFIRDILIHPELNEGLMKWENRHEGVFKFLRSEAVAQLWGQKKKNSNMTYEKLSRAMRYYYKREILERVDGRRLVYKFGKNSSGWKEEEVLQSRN
In short: as §1

CRX, sequence (O43186 whole entry): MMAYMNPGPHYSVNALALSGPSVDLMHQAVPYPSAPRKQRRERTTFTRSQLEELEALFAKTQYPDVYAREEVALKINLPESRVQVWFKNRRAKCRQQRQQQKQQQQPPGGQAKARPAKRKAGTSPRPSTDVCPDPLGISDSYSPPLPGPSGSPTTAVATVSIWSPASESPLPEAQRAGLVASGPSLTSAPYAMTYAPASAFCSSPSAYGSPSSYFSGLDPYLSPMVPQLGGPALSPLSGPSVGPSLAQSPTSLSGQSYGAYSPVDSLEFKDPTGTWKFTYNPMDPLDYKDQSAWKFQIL
ETV5, sequence (P41161 whole entry): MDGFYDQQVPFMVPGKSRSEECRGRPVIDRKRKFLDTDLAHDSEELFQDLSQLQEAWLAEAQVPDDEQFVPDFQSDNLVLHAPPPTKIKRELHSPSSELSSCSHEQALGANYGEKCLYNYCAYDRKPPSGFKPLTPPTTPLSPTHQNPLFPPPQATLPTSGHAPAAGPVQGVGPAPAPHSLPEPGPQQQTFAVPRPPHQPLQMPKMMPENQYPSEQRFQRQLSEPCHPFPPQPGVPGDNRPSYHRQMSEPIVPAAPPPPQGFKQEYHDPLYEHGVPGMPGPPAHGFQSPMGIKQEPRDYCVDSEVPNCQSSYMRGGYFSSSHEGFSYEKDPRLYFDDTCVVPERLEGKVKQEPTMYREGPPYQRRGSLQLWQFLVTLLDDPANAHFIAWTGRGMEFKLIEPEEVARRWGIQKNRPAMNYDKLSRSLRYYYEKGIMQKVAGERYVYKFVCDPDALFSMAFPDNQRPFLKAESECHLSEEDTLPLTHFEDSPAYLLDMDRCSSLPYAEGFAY
ETV1, sequence (P50549 whole entry): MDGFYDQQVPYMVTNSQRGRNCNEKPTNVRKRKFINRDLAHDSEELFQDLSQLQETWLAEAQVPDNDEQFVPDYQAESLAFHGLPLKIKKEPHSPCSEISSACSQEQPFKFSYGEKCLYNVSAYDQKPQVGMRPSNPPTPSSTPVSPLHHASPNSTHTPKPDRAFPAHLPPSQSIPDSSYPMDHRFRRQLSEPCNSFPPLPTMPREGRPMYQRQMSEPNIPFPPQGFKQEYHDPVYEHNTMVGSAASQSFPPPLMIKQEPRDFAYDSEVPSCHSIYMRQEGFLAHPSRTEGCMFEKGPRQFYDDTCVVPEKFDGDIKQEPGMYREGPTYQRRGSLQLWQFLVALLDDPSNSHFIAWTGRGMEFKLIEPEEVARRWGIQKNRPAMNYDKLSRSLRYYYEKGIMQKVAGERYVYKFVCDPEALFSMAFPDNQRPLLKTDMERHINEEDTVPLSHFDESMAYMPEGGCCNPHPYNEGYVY
ETV6, sequence (P41212 whole entry): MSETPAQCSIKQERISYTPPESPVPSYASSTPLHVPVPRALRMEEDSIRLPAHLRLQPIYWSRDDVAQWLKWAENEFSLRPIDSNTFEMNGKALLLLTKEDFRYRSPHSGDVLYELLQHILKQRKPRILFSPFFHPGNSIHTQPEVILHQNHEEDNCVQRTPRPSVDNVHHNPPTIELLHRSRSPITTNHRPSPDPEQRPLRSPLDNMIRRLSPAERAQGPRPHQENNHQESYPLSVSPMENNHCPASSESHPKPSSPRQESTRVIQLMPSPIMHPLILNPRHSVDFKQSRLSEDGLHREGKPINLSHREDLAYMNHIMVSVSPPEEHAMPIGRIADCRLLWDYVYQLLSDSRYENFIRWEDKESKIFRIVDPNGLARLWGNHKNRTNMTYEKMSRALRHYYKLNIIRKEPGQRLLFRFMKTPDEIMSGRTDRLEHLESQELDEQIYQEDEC
HSF1, sequence (Q00613 whole entry): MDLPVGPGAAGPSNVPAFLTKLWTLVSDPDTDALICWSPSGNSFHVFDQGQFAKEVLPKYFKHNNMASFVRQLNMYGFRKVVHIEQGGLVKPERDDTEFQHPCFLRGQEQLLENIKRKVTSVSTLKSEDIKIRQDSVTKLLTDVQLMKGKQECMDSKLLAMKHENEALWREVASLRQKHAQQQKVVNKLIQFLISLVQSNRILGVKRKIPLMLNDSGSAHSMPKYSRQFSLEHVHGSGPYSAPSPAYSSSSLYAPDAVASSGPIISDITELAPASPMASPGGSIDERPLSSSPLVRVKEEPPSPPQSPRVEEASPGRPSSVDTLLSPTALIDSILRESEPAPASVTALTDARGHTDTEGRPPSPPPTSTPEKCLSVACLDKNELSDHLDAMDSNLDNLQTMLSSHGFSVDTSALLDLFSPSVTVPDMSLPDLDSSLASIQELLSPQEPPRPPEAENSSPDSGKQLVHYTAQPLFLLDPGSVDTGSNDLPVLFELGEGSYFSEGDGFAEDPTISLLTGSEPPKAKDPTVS
ELF4, sequence (Q99607 whole entry): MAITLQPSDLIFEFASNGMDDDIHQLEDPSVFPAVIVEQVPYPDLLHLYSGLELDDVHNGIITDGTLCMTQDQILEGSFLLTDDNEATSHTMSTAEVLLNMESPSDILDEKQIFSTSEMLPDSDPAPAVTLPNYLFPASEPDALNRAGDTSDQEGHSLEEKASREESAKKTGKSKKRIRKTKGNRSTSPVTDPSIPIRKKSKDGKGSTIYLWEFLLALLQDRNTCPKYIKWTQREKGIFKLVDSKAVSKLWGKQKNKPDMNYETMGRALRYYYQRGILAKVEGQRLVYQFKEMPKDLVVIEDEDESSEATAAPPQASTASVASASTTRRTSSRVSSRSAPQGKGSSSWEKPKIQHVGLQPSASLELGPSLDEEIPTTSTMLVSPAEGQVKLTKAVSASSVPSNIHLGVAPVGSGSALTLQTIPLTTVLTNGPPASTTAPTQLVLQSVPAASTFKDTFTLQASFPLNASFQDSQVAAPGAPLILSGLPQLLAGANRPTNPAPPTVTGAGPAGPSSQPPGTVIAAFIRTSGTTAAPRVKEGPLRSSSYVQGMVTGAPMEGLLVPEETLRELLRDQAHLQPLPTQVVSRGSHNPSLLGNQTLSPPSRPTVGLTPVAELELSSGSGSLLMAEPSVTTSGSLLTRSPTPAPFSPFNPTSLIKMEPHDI

GGTATA was tested, and the binding signal (FEV) was 1.08 fold enrichment (6-mer frequency, TF over GST control), the binding signal (ETV5) was 1.1 fold enrichment (6-mer frequency, TF over GST control) and the binding signal (HSF1) was 1.08 fold enrichment (6-mer frequency, TF over GST control). The binding signal (ELF4) was 1.08 fold enrichment (6-mer frequency, TF over GST control), the binding signal (ELK4) was 1.1 fold enrichment (6-mer frequency, TF over GST control) and the binding signal (ETV2) was 1.05 fold enrichment (6-mer frequency, TF over GST control). The binding signal (CRX) was 1.02 fold enrichment (6-mer frequency, TF over GST control), the binding signal (ETV1) was 1.11 fold enrichment (6-mer frequency, TF over GST control) and the binding signal (ERF) was 1.18 fold enrichment (6-mer frequency, TF over GST control). For the same sequence, the binding signal (ETV3L) was 1.12 fold enrichment (6-mer frequency, TF over GST control), the binding signal (ETS2) was 1.08 fold enrichment (6-mer frequency, TF over GST control) and the binding signal (SPDEF) was 1.12 fold enrichment (6-mer frequency, TF over GST control). For the same sequence, the binding signal (ETV7) was 1.13 fold enrichment (6-mer frequency, TF over GST control), the binding signal (ELF5) was 1.09 fold enrichment (6-mer frequency, TF over GST control) and the binding signal (ETV3) was 1.11 fold enrichment (6-mer frequency, TF over GST control). The binding signal (ETV6) was 1.03 fold enrichment (6-mer frequency, TF over GST control).
With TAGTGC the binding signal (FEV) was 1.02 fold enrichment (6-mer frequency, TF over GST control), the binding signal (ETV5) was 1.08 fold enrichment (6-mer frequency, TF over GST control) and the binding signal (HSF1) was 1.02 fold enrichment (6-mer frequency, TF over GST control). For the same sequence, the binding signal (ELK4) was 1.04 fold enrichment (6-mer frequency, TF over GST control), the binding signal (ETV2) was 1.02 fold enrichment (6-mer frequency, TF over GST control) and the binding signal (ELF3) was 1.03 fold enrichment (6-mer frequency, TF over GST control). For the same sequence, the binding signal (CRX) was 1.16 fold enrichment (6-mer frequency, TF over GST control), the binding signal (ETV1) was 1.09 fold enrichment (6-mer frequency, TF over GST control) and the binding signal (ERF) was 1.12 fold enrichment (6-mer frequency, TF over GST control). For the same sequence, the binding signal (ETV3L) was 1.05 fold enrichment (6-mer frequency, TF over GST control), the binding signal (ETS2) was 1.08 fold enrichment (6-mer frequency, TF over GST control) and the binding signal (SPDEF) was 1.06 fold enrichment (6-mer frequency, TF over GST control). The binding signal (ETV3) was 1.05 fold enrichment (6-mer frequency, TF over GST control) and the binding signal (ETV6) was 1.12 fold enrichment (6-mer frequency, TF over GST control).
